This is a sample that favours compounds with a hit; in the whole collection about 1.4% have one here.
VLA-4 inh: inhibition in human VLA-4 binding assay, primary screen, VLA-4 allosteric modulator project, MLPCN library, flow cytometry, VLA-4 expressing cells; AID 2557, 2010; inhibition, % (about 7 µM as worked out from the volumes in the protocol); actives 0.2% (n = 330,000); Integrin alpha-4 (Homo sapiens), P13612; ligand binding flow cytometry; in the data active means inhibition above about 50%
A3A deaminase: APOBEC3A ssDNA deaminase inhibitors, primary screen, selectivity assay for APOBEC3G inhibitor project, biochemical, FAM/TAMRA oligo cleavage fluorescence; DNA dC->dU-editing enzyme APOBEC-3A (Homo sapiens), P31941; recombinant A3A, FAM/TAMRA ssDNA deamination fluorescence; inhibition, % at 20 µM; actives 0.41% (n = 330,000); AID 493011, 2011;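 active means at least 40% inhibition at 20 µM here, with at most 30% in a related deaminase screen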;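 further: plate controls were A3A with DMSO for no effect and wells lacking A3A enzyme for full effect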
A3G deaminase: APOBEC3G DNA deaminase inhibitors, primary screen, biochemical, fluorescence, single-stranded DNA substrate, uHTS; DNA dC->dU-editing enzyme APOBEC-3G (Homo sapiens), Q9HC16; actives 0.28% (n = 330,000); recombinant A3G, ssDNA deamination FAM/TAMRA fluorescence; AID 493012, 2011; inhibition, % at 20 µM;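 active means inhibition of at least 40% at 20 µM, with no more than 30% in the related APOBEC3A deaminase screen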;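 further: plate controls were DMSO wells with A3G for no effect and wells lacking A3G enzyme for full effect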
GRK2 aptamer HTS: compounds blocking aptamer binding on GRK2 – biochemical, human GRK2, bead flow cytometry, HTS, primary screen; FAM-aptamer displacement from GRK2; actives 0.59% (n = 330,000); inhibition of aptamer binding, % at 10 µM; Beta-adrenergic receptor kinase 1 (Homo sapiens), P25098;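 active means inhibition of aptamer binding above 40%, roughly 3 SD of noise, on plates passing a quality check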;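 further: median bead fluorescence of bound FAM aptamer so fluorescent compounds give negative values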
APOBEC3G confirm: APOBEC3G deaminase inhibitor retest, confirmation, biochemical, fluorescence, single-stranded DNA substrate, single concentration; shares compounds with A3G deaminase; recombinant A3G ssDNA deaminase, UDG/FAM-TAMRA fluorescence; inhibition, % at 20 µM; actives 72% (n = 890);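 active means inhibition reaching a set limit in any replicate at 20 µM, the limit being 80% of the first screen's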
UDG A3G counter: E. coli UDG inhibitors, confirmation, counter-screen for APOBEC3G inhibitor project, biochemical, single concentration, fluorescence, FAM/TAMRA oligo | shares compounds with A3G deaminase | UDG counterscreen | inhibition, % at 20 µM | 710 tested, under 10 active;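 active means compounds giving 40% or more inhibition at 20 µM in any one of the three replicates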;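 further: plate controls were DMSO wells with UDG and oligo for no effect and DMSO wells lacking both for full effect; inhibitors lower the FAM signal released by uracil excision and alkaline cleavage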
An asterisk follows results filed as active; . = not tested or not shown.

SMILES | VLA-4 inh | A3A deaminase | A3G deaminase | GRK2 aptamer HTS | APOBEC3G confirm | UDG A3G counter
CCN1C(=O)S/C(=C/c2c(OCc3ccc(C(=O)O)cc3)ccc3ccccc23)C1=O | 5 | . | . | 0 | . | .
Cc1ccc(/C=N/n2c(-c3ccncc3)n[nH]c2=S)o1 | 3 | -4 | 47* | 0 | 90* | -3
CCN(C[C@H]1N[C@@](CC)(C(=O)OC)[C@H]2C(=O)N(Cc3ccccc3)C(=O)[C@@H]12)C(=O)COC | 29 | -1 | 0 | 1 | . | .
Cn1c(=O)n(C)c2cc(C(N)=O)ccc21 | 11 | -1 | -5 | 0 | . | .
Cc1nn(Cc2ccc(C(=O)O)o2)c(C)c1[N+](=O)[O-] | 7 | -1 | 54* | 1 | 7 | -1
O=C(COc1ccc(Cl)cc1)Nc1nc(-c2ccncc2)cs1 | 2 | 2 | 42* | 0 | 29 | .
CCN1CCN(c2nc(C)nc3c2sc(=S)n3C)CC1 | . | 4 | 46* | . | 45* | .
c1ccc(CC2=NCCN2)cc1 | 12 | -1 | -7 | 32 | . | .
CCOC(=O)c1sc(NC(=O)CSc2n[nH]c(-c3ccccc3)n2)c(C#N)c1C | 12 | 2 | 47* | 3 | 32* | -2
Cn1c(CSc2nc3ccccc3s2)n[nH]c1=S | -3 | 6 | 48* | 0 | 58* | -3
O=C(Nc1nc(-c2nc3ccccc3s2)cs1)C1CC1 | 34 | 0 | 43* | 0 | -1 | .
Nc1ccccc1Sc1nc2ccccc2[nH]1 | 6 | 0 | 57* | 1 | 2 | .
Cc1ccn2c(C(=O)c3ccc(Cl)cc3)cnc2c1 | 2 | 3 | 46* | 1 | 6 | .
Oc1ccc(-c2nc(=S)[nH][nH]2)cc1 | -4 | -3 | 64* | 9 | 90* | -1
COCCCNC(=O)c1ccc(N2CCCC2)c(NS(=O)(=O)c2ccc(C)cc2)c1 | 4 | -2 | 5 | 4 | . | .
CCOc1ccc(N2C(=O)CC(Sc3n[nH]c(-c4ccccc4)n3)C2=O)cc1 (stereo not drawn) | 3 | -3 | 46* | 0 | 47* | 1
Cc1ccsc1-c1n[nH]c(=S)n1CC(C)C | -6 | -3 | 44* | 6 | 90* | -2
COc1ccc(NC(=O)CCNS(=O)(=O)c2ccc(NC(C)=O)cc2)cc1Cl | 28 | 1 | -4 | 0 | . | .
Cc1ccc(-c2n[nH]c3c2C(c2ccccc2)N(c2ccc(C(=O)O)cc2)C3=O)cc1 (stereo not drawn) | -1 | -8 | 74* | 14 | 3 | 3
Cc1cccc(/C=N/n2c(-c3ccncc3)n[nH]c2=S)c1 | 2 | -2 | 79* | 0 | 99* | -2
O=C(O)CCCCCNS(=O)(=O)c1ccc2c3c(cccc13)C(=O)N2 | 2 | 5 | -3 | 5 | . | .
CC(=C/c1ccccc1)/C=N/n1c(-c2ccncc2)n[nH]c1=S | 6 | -2 | 61* | 0 | 94* | 2
COc1cc(-c2nc(=S)[nH][nH]2)cc(OC)c1OC | 5 | -5 | 62* | 1 | 94* | -1
COc1ccc2[nH]cc(C3N4CC5(C)CN3CC(C)(C4)C5=O)c2c1 (stereo not drawn) | 0 | -2 | -6 | 0 | . | .
O=C(/C=C/c1cccc(F)c1)OCC(=O)N1CCCC1 | 2 | 1 | 5 | 4 | . | .
SMILES | VLA-4 inh | A3A deaminase | A3G deaminase | GRK2 aptamer HTS | APOBEC3G confirm | UDG A3G counter
COc1ccccc1NC(=O)c1ccc(COc2ccccc2OC)cc1 | 3 | -4 | -7 | 1 | . | .
CC(C)(C)S(=O)(=O)c1ccsc1C(=O)O | 0 | 0 | -4 | 1 | . | .
C/C(=N\OCc1ccc(C#N)cc1)c1ccccc1 | -3 | -5 | -19 | 0 | . | .
Cc1ccc(NC(=O)c2cc(-c3ccc(F)cc3)on2)cc1C | 3 | 1 | -6 | 5 | . | .
CCCCn1c(SCC(N)=O)nc2sc3c(c2c1=O)CCC3 | 13 | 4 | 13 | 4 | . | .
C/C(=N\NC(=O)c1nn(C)c(C)c1Br)c1ccc(NC(=O)c2ccoc2C)cc1 | -2 | -2 | -9 | 0 | . | .
CCCc1cc(=O)n2[nH]c(-c3ccc(Cl)cc3)cc2n1 | 29 | -5 | -6 | 0 | . | .
CC1CCCCN1C(=O)Cn1c(=O)oc2ccccc21 (stereo not drawn) | -5 | -2 | -1 | 2 | . | .
O=C(CC1CCCC1)Nc1cc(S(=O)(=O)N2CCOCC2)ccc1O | -6 | 4 | 57* | 2 | 33* | -2
CC(=O)Nc1nc2n(n1)C(c1ccc(F)cc1)C=C(c1ccccc1)N2 (stereo not drawn) | -18 | 0 | 0 | 0 | . | .
NS(=O)(=O)c1ccc(NC(=S)NC2CC2)cc1 | 10 | -5 | -1 | 3 | . | .
Cc1ccc(C)c(Cn2cnc3c(cnn3C(C)(C)C)c2=O)c1 | 1 | 1 | 58* | 0 | 0 | .
O=C1/C(=C\c2cccc(O)c2O)SC(=S)N1Cc1ccccc1 | 0 | 2 | 62* | 3 | 59* | -3
CC(C)(C)C1=Nn2c(nnc2-c2n[nH]c3c2CCC3)SC1 | -8 | -3 | 49* | 1 | 71* | -7
Cc1ccccc1-c1nc(CS(=O)CC(=O)NCc2ccccc2)c(C)o1 (stereo not drawn) | -15 | 5 | 10 | 0 | . | .
Cn1c(-c2csc(-c3ccccc3)n2)n[nH]c1=S | 6 | 0 | 45* | 1 | 64* | -4
CCn1c(-c2cccc(S(=O)(=O)N3CCCC3)c2)n[nH]c1=S | -3 | 1 | 51* | 2 | 27* | -2
Cc1csc(SCC(=O)NC23CC4CC(CC(C4)C2)C3)n1 | 11 | -3 | -5 | 2 | . | .
CCOc1ccccc1N(CC(=O)Nc1ccccc1C(=O)NCc1ccco1)S(C)(=O)=O | 6 | -1 | 2 | 0 | . | .
CCOc1ccc(S(=O)(=O)N2CCOCC2)cc1NC(=O)CSCc1ccc(C)cc1 | -17 | -4 | -8 | 2 | . | .
O=C(Oc1c(Br)cc(C(=S)N2CCOCC2)cc1Br)c1ccc(Cl)cc1 | -8 | 2 | 62* | 1 | 20* | -2
